Experimental data taken from the supplement of paper PMC6555819.

How the values were obtained:
Assay in all cases: PBM binding z-score (relative to random genomic background probes); higher = stronger binding; sequences stand for … in GC…GCGATTGACAGCGTAGAATGAAGG
[1] = test system: FXR:RXRa (NR concentration 270 nM, RXRa partner concentration 90 nM)
Outline: (§1)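 Binding buffer was PBS pH 7.4 with 2% milk, 0.02% Triton X-100, 1 mM DTT, 0.2 mg/mL BSA and 0.4 mg/ml salmon testes DNA. In it, ligand-free nuclear receptor dimers were incubated 1 h on custom Agilent 4×180K protein-binding microarrays carrying double-stranded probes. Antibodies against each partner (one per run) detected binding, and z-scores were calculated against random background probes after regression normalization of scanned fluorescence.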

[2] = test system: LXRa:RXRa (NR concentration 270 nM, RXRa partner concentration 90 nM)
Outline: as §1

[3] = test system: LXRa homodimer (NR concentration 270 nM)
Outline: as §1

[4] = test system: LXRb:RXRa (NR concentration 270 nM, RXRa partner concentration 90 nM)
Outline: as §1

[5] = test system: LXRb homodimer (NR concentration 270 nM)
Outline: as §1

[6] = test system: PPARa:RXRa (NR concentration 270 nM, RXRa partner concentration 90 nM)
Outline: as §1

[7] = test system: PPARg:RXRa (NR concentration 180 nM, RXRa partner concentration 90 nM)
Outline: as §1

[8] = test system: PPARg:RXRa 270nM:90nM, anti-RXR (NR concentration 270 nM, RXRa partner concentration 90 nM)
Outline: as §1

[9] = test system: PPARg:RXRa 30nM:10nM, anti-RXR (NR concentration 30 nM, RXRa partner concentration 10 nM)
Outline: as §1

[10] = test system: PPARg:RXRa 90nM:30nM, anti-RXR (NR concentration 90 nM, RXRa partner concentration 30 nM)
Outline: as §1

[11] = test system: PPARg:RXRa DBDmut IVT, anti-RXR (DBD mutation: RXRa K156A/R161A, NR concentration 270 nM, RXRa partner concentration 90 nM)
Outline: as §1

[12] = test system: PPARg:RXRa IVT, anti-PPARg (NR concentration 270 nM, RXRa partner concentration 90 nM)
Outline: as §1

[13] = test system: PPARg DBDmut:RXRa IVT, anti-PPARg (DBD mutation: PPARg1 K132A/R137A, NR concentration 270 nM, RXRa partner concentration 90 nM)
Outline: as §1

[14] = test system: PPARg DBDmut IVT, anti-PPARg (DBD mutation: PPARg1 K132A/R137A, NR concentration 270 nM)
Outline: as §1

[15] = test system: PPARg homodimer (NR concentration 180 nM)
Outline: as §1

[16] = test system: PXR:RXRa (NR concentration 270 nM, RXRa partner concentration 90 nM)
Outline: as §1

[17] = test system: PXR homodimer (NR concentration 270 nM)
Outline: as §1

[18] = test system: RARa:RXR (NR concentration 270 nM, RXRa partner concentration 90 nM)
Outline: as §1

[19] = test system: RARa homodimer (NR concentration 270 nM)
Outline: as §1

[20] = test system: RARb:RXRa (NR concentration 270 nM, RXRa partner concentration 90 nM)
Outline: as §1

Sequence | PBM binding z-score [1] | PBM binding z-score [2] | PBM binding z-score [3] | PBM binding z-score [4] | PBM binding z-score [5] | PBM binding z-score [6] | PBM binding z-score [7] | PBM binding z-score [8] | PBM binding z-score [9] | PBM binding z-score [10] | PBM binding z-score [11] | PBM binding z-score [12] | PBM binding z-score [13] | PBM binding z-score [14] | PBM binding z-score [15] | PBM binding z-score [16] | PBM binding z-score [17] | PBM binding z-score [18] | PBM binding z-score [19] | PBM binding z-score [20]
GCGACTCGGGCATCAGCAGGTTACCATAACTTAA | -0.428 | -0.386 | -0.511 | -0.334 | -1.48 | 0.263 | 0.266 | -0.256 | -0.629 | -0.12 | 0.301 | -0.204 | -0.845 | -1.46 | -0.774 | -0.236 | -0.725 | 0.133 | -0.931 | 0.242
TCTTGTAGATCAATAGGGGTTAAGAAAGTGCGCT | 1.29 | 4.13 | 0.187 | 2.93 | 0.868 | 2.7 | 0.337 | 2.1 | 2.94 | 2.42 | 2.59 | 1.26 | 1.26 | 1.11 | 1.01 | 3.87 | 0.265 | 2.8 | 0.509 | 1.2
AGAACGAGGGCAATGATTTGATAGCACGGGTGGC | 0.321 | 0.43 | -0.337 | 0.168 | -0.65 | 1.41 | 1.57 | 0.787 | 0.29 | 0.557 | 3.4 | 2.89 | 0.782 | 0.14 | 0.437 | 0.447 | 0.328 | 0.36 | 0.605 | 1.95
TCTGCTAAGTCAACGATGGTCAGCTAATCTGCTA | -0.531 | -0.432 | -0.993 | -0.553 | -0.721 | -0.269 | -0.51 | 0.278 | 1.33 | 0.924 | 0.507 | -0.186 | -0.69 | -0.943 | -1.18 | -0.538 | -1.18 | -0.422 | -1.62 | 0.171
ATCTCTAGGTAAGACTCAGTTCAGTGAAGAACGC | 0.226 | 0.477 | 0.614 | 0.261 | 1.05 | 0.0408 | -0.0322 | 0.385 | 0.412 | 0.159 | 1.86 | 0.996 | 1.18 | 1.16 | 1.11 | 1.04 | 1.31 | 0.197 | 0.948 | 0.386
ATACCAAGGTGATAGTGAGGTCGTTGATACTAAC | 1.53 | 1.39 | 0.943 | 1.4 | 0.0823 | 1.81 | 0.759 | 0.98 | 0.458 | 0.738 | 0.454 | 1.64 | 0.276 | 0.701 | 1.01 | 3.17 | 1.94 | 2.23 | 0.553 | 1.51
AATACAGGGTCACTAGTCCAGAGTAGGTACGAAT | 5.5 | 4.68 | 0.946 | 3.94 | 1.32 | 5.09 | 5.61 | 5.17 | 1.77 | 3.89 | 3.25 | 4.67 | 0.95 | 0.987 | 1.66 | 2.97 | 0.58 | 3.7 | 1.03 | 3.99
